# Measured values reported in PubChem BioAssay.
# Values without a mark were called inactive. Calls of active or inactive are those of the source.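 The calls were made as follows: active = z-score of at least 1.8 in each of two replicates, scored against plate mean and spread of sample wells; inactive = the rest.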
# Assay: viability rescue of complex I mutant cybrids, primary screen, cell-based, galactose medium, ATP luminescence (AID 1645843);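 also: positive z means more ATP and so rescue of galactose-driven cybrid death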
# Conditions: complex I mutant cybrid cells, 72 h, stronger effect = higher value
row,SMILES,z-score
1,CC(C)n1cc(C(=O)N2CCCC(c3ccccc3)C2)cn1 (stereo not given),-0.54
2,COC(=O)CN1CCN(c2cc(OC)ncn2)CC1=O,-0.535
3,Cc1nsc(NC(=O)NCc2ccccc2OC(F)(F)F)n1,0.2
4,COc1ccccc1-c1noc(CN2CCOC2=O)n1,1.68
5,CC(C)C1=NOC(c2nc(C(C)c3ccccc3)no2)C1 (stereo not given),-0.83
6,O=C(Nc1cccc(N2CCCC2=O)c1)c1cc(C(F)(F)F)ccc1Cl,-0.405
7,Cc1ccc(NC(=O)c2csc(Cc3ccccc3)n2)cn1,-1.08
8,CC1(C)CC(CC(=O)N2CCC(n3cc(C(C)(C)O)nn3)CC2)CC(C)(C)N1,-0.57
9,COc1cccc(CC(=O)NCc2ccc(Cl)s2)c1,-0.145
10,CCCOC1CCCN(C2CCN(c3ccc(F)c(F)c3)CC2)C1 (stereo not given),-0.725
11,Cc1ccc2c(C(=O)N3CCCC(C#N)C3)cc(-c3cnn(C(C)C)c3)nc2c1 (stereo not given),-0.52
12,COc1cccc(-n2cc(-c3ccnc(N(C)CCn4ccnc4)n3)cn2)c1,1.84
13,CC1CCc2c(sc3ncn(Cc4noc(C(C)C)n4)c(=O)c23)C1 (stereo not given),-0.525
14,Cc1cc(NC(=O)Cn2ccc(-c3ccncc3)n2)n(-c2ccccn2)n1,0.42
15,Cc1nn(C)c(C)c1-c1ccnc(N2CCC(c3ccccc3Cl)C2)n1 (stereo not given),-1.27
16,COc1ccccc1CNC(=O)Nc1nnc(C)s1,4.88 (active)
17,O=C(Cn1ccc(-c2cccnc2)n1)Nc1ccnn1Cc1cccs1,-0.545
18,Cc1ccccc1N1CCCN(C(=O)CCC(C)C)CC1,3.28 (active)
19,Cc1cccc2c(=O)n(Cc3ccc(Cl)s3)cnc12,0.23
20,N#Cc1ccc(C(=O)N2CCNC(=O)C2Cc2ccccc2)cc1 (stereo not given),-0.47

row,SMILES,z-score
1,CCCCCNC(=O)N1CCC2(CC1)Nc1ccccc1N(CC)C2=O,-0.065
2,COc1ccc(CC(=O)NCc2cccc(SC)c2)cc1,0.19
3,CCn1ccnc1CN(C)Cc1ccc(-c2nc(C(F)(F)F)c(C)c(=O)[nH]2)cc1,0.66
4,Cn1nccc1NC(=O)Cn1ccc(-c2cnn(-c3ccccc3F)c2)n1,-0.815
5,CCN(C)Cc1ccc(-c2nc(C(F)(F)F)c(C)c(=O)[nH]2)cc1,0.97
6,Cc1ccc2c(C(=O)N3CCCCC3C)cc(-c3cnn(C(C)C)c3)nc2c1 (stereo not given),-0.16
7,C=C1C2(C(=O)N3CCC(c4ccc(F)cc4)C3)CCC(C2)C1(C)C (stereo not given),0.91
8,O=C1CN(c2ncnc3nc[nH]c23)CCN1C1CCCCC1,1.14
9,COC(=O)CCC1CCN(C(=O)CCC(C)C)CC1,-0.56
10,O=C1NCCN(C(=O)c2cccc(-c3ccccc3)c2)C1Cc1ccccc1 (stereo not given),2.37 (active)
11,Cc1nsc(NC(=O)N2CCCCC2c2cccc(F)c2)n1 (stereo not given),-0.55
12,O=C(Cn1cc(-c2cncnc2)cn1)Nc1ccnn1Cc1ccco1,1.12
13,CN1CCN(CC(C)(C)C)CC1CCO (stereo not given),-0.57
14,COc1cc(N2CCCC(c3nc(C(C)C)no3)C2)nc(N)n1 (stereo not given),0.815
15,O=c1c2cccc(C(F)(F)F)c2ncn1Cc1ccc(Cl)s1,-0.515
16,OC1(c2ccccc2)CCN(Cc2ccc(F)cc2Cl)C1 (stereo not given),-0.93
17,Nc1ncc(-c2ccc(Cl)cc2Cl)cn1,-0.065
18,CC(C)(C)c1cn(C2CCN(C(=O)CC3CCCCCC3)CC2)nn1,-0.225
19,CCc1c(C(=O)N2CCCN(C(C)=O)CC2)csc1C,-0.54
20,Cc1nc(C(=O)N2CCCC(Cn3cc(-c4ccsc4)nn3)C2)cs1 (stereo not given),-0.08
